In PubChem BioAssay AID1508600 (Functional Genomics Laboratory (NCATS/FGL), 2020):
Hit rate of the full screen: of about 53,000 sequences, about 3,700 (7%) were called active.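 The calls were made as follows: active = gene knockdowns whose robust z-score for IL-1 alpha signal is at least 2 or at most -2, so actives lie on both sides; inactive = the rest.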 The entries come from a sample that favours actives as a whole.

Test: Components of the Cytosolic LPS Sensing Pathway: Gene Identification via Genome-wide siRNA Screen;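 also: robust z of the log signal after scaling to non-targeting control siRNA wells of the plate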
Conditions: RAW264.7 macrophages, IL-1a HTRF, actives lie on both sides, screened at 100 nM (by protocol), cells primed 5 h with Pam3CSK4 first
In short: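 Supernatant IL-1a by HTRF from RAW264.7 cells primed with Pam3CSK4 (5 hours) and transfected with LipidA (24 hour) after 48h siRNA knockdown at 100 nM; cell viability checked with CellTiter-Glo.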

z-score, active:
GGAACCAGUGCUGCAUUUATT against Defb41 -2.05
GGUACACUAUGAGGUCUGCTT against Traf2 2.07
GGAGUGUAGUAAAUGUACCTT against Ppp1r13b 3.97
GGCAUAGAAGAGAUGACAGTT against Fabp7 -2.18
GGAGAUUCUCCAUAACCUGTT against Rnf135 2.29
GGACUUUGAUCAGCUGUCUTT against Tmem17 -2.12
GGAGAUCCUCAAGGAGCAGTT against Park7 2.02
GGGAAUGGAAACGGCCAUGTT against Nmt1 2.02
GGCUUUUGGUCUGAGAUGCTT against Snf8 -2.04
GGAUUAUGAUCCAGAAUUCTT against Omd 2.96
GGCAAUUUCUAAACAGGGATT against Atp6v1f -2.01
GGGUGUUUGGAGAUUGUGUTT against Heatr3 -2.93
GCGCAAUAUAGAGUCAUCATT against Rnls -2.83
GCGCACAGUACAUUCAUUUTT against Drd5 3.62
CGAUGAUAAAACGAACAAGTT against Plppr5 2.78
GGAUCAGGAAGUAAACUUCTT against S100a6 2.57
GCCAGUCCUGAUAGCAUCATT against Rhox6 -3.2
GGAUGUUAUUCAGUUUUCATT against BC051019 2.37
GGUAAUUCAGUCUUAUACATT against Pcdhb21 3.2

z-score, inactive:
GUGCUUCUGAUCUCCUACATT against Olfr223 1
GGUGUUAUCUGCAUCAUCATT against Cyp4f15 -1.42
CCCUCUUAGGAGCUAGUGATT against Atp2b4 -1.85
CCGAAAAUGAGAUAAAGUCTT against Polr2k -1.88
GGUAUUGGGCCAUUGGUUGTT against Mapkapk3 0.705
GGCAAGAAAUUCUUCAGCATT against St8sia3 -1.38
CCAUCAUGCCCUGUUUGCATT against Cdc42ep3 0.393
GGCUGAGAACAAUAUGUAUTT against Ccdc80 0.323
GCUGAAGACACUCUGUGAATT against Ehbp1l1 -1.7
GGAUGUUGAACAAAAGAAGTT against Abce1 -0.863
GGCUCAAGAAAGUGAAUGATT against Myog -1.14
GGAAUUUGGUGCAGUGUCCTT against Utp15 -1.39
UUUACUAGACCUGAUGGCUTT against Olfr815 0.732
GGAUCUUGACUUUGAUAUGTT against Trpm4 0.0632
UCCCUAACGGCCCUUUUUATT against H4c14 -0.729
GCUAGAUCCAUCCAUAUAGTT against Misp -1.26
GGUAGAGAUGUACAUUUGGTT against Chrdl2 -1.72
GGACCUUUCUCAACUACUATT against Edem2 -0.706
GCGACUGUGGUGGUUACAUTT against Bcas2 0.444
GGCCAAGAAGACAAGAAAATT against Ddx54 0.502
GGUGCUGACUCCGACUAAATT against Nhsl1 1.2
GCACGGAAGACUUACGAACTT against Cstf3 0.439
CGUUUUUAUGAGGAGGCCUTT against N4bp3 -0.897
GGCCUUAGGAAAAAAAAAGTT against Bad 0.956
GCGUGCAGCCCUCAAUGAATT against Ppp2r5b 0.84
GGUGGUUCUCAGCUGUGUATT against Arhgef18 -1.08
GGCAACUUUAUACACAAACTT against Vmn1r13 -0.283
CGCCGGAAGUUCUACCACUTT against Tmem205 0.223
GCUAAAAAUAAACAGUCGGTT against Pus10 -0.642
GCUGCUGGAUGCAACCAAATT against Slc16a3 -0.379
GGAGCUGUGCAAGAGGAAATT against Wnt16 1.01
GCUAAGUCGGAUGAUAGAATT against Ttc16 -0.742
CCUAAUCUUCGUGCUUUACTT against Minpp1 1.4
CCCAGCACUUUUUCGCUCUTT against Olfr458 0.959
AACUAGCAAUAUGAUGGAGTT against Chic1 -0.55
GGGAAUAUUUUCAAGUUGCTT against Tmem14a 0.795
GCAAAGGAUCGCUUGAAAATT against Mrpl40 -1.15
GGAAGCUGCACGGCAACUUTT against Btn2a2 -0.132
AUCGUGUUUGCUGUAUUUGTT against Olfr1258 0.33
GCUGGACACGGAAGGUAUATT against Igsf8 -0.595
GGCCUUGAAAGCCAUUGGUTT against Kmo -0.728
GGCAUACCCAAAAAUAGAATT against Eif1a 0.139
CCAUUAAUUACGUGUUUGUTT against Dixdc1 -0.104
CCAUCUAUGGUAUGGAGCGTT against Abcg4 0.606
CGAGCACACUUUUGAAGAATT against Gm5089 1.33
GGAUACGCUUGUCCCACCATT against Mdm1 -0.649
GGAUGUCACAUGACAGUUUTT against Tmprss4 0.563
GUGUUCAGGAAGCUGGCAGTT against Klra19 1.98
GGAGAUUGUGAGAGCCAUGTT against Kcnab3 -0.753
GGAUCACGUUUCAAACAUCTT against Mtmr12 0.296
GCUAAGACACGAUAAACUUTT against Yes1 1.34
CCUGCAUCGUACGCUACUUTT against Pcgf2 -1.83
GAAAUUUCCUAGAUGACUCTT against Vmn1r199 -0.447
GGAAAGAAGAACCAAGCUCTT against Med6 -1.01
GGAUAUUCAUGUUUCAUUGTT against Vipr2 0.836
GGUGAGCAAGAACAAAAAGTT against Chil6 -0.71
GGAGCCCAAAAAGAAGAAATT against Mrpl48 0.43
GCGGAUGCAAAUCGAUGAATT against Cep135 -0.507
CGGAACCUUAUUUAAAACUTT against Sirt5 0.732
GCAGAAUAGCUGAUGACAGTT against Galnt15 -0.155
GGUCUUGGAGGAUCCCAAUTT against Tex13a -1.55
CCAAUUGGAAUCCCAUUUUTT against Cd47 -0.273
GGCACACACUGAUUUUUUUTT against Cops2 0.0987
GGCUAAGCUGAAGAAGCACTT against Fam219b -0.326
GGAGAUUUCUUCCAUGGUCTT against Hspa2 0.445
AGUCAAGACCCAUAGAAAATT against Ociad2 -1.87
GGAACUUGGUAUUUAGAUCTT against Rhot2 0.295
GGUAGAACUUAUUGUGGACTT against Ly6f -0.692
GCUCUAUGAGAGUAUAUUATT against Tamm41 -0.495
GGCUAUUUCUUUUUAUGCUTT against Ak4 0.911
GGUGGAAUAUAUUGAGUAUTT against Fam199x 0.251
GGGAUAUUCAAAAUACUAGTT against Hells 0.653
GGACAAUGCUGUGACCUCUTT against Amn -0.949
GGCCUCUUAUGUCAACCUGTT against Rpsa -1.57
GGGUGUCAUCCUUAUCCUGTT against Olfr655 -0.0528
GGAUACGAUCCAGUGUGCCTT against Lyzl4 1.04
GGAGAAAAUUGUCAAGAAGTT against Ift122 -0.824
GGAGUGAAAUUUACUGGGUTT against Hdgfl3 1.28
GCUAUUUUGGGACGAGUCATT against Col13a1 -0.7
GGAAUUCACAUUUGACUGUTT against Irx3os 0.31
GCUCAAUGUGACAGUGGUGTT against Elane 0.38
GGAACUCUGGAAUAAUCUGTT against St6galnac2 1.58
GGUUCAACAUGAAAAUGAUTT against Lingo2 -0.251
CCCAGUAAAUAAGAGUACATT against Treml1 -1.33
GGAACUAUCCAGUAGGUAGTT against Mill2 0.846
GGACAGAUUCGACAAAGAGTT against Olfr1535 -0.193
GGAUCCUUCGAAUCCUGAATT against Cst11 -0.372
GGGUGGUGUUCCAUGACAGTT against Ubp1 -1.82
